From PubChem BioAssay (NCI)
About 83,000 compounds went through this panel and 20% of them were active in at least one assay; those are over-represented in the sample as a whole.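 Growth was measured after 48 h exposure to one concentration of compound in 96-well plates. Values under 10 count as active.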 Active and inactive are the calls of the source.

Tests used:
Experiment in all cases: NCI-60 one-dose screen, 48 h (100 = growth as untreated, 0 = no growth, -100 = all killed)
Details in all cases: 10 µM unless noted
RPMI-8226 leukemia = system: RPMI-8226 leukemia
OVCAR-8 ovarian = system: OVCAR-8 ovarian
OVCAR-4 ovarian = system: OVCAR-4 ovarian
SK-OV-3 ovarian = system: SK-OV-3 ovarian
IGROV1 ovarian = system: IGROV1 ovarian
OVCAR-3 ovarian = system: OVCAR-3 ovarian
HS 578T breast = system: HS 578T breast
NCI/ADR-RES ovarian = system: NCI/ADR-RES ovarian
T-47D breast = system: T-47D breast
BT-549 breast = system: BT-549 breast
MDA-MB-435 melanoma = system: MDA-MB-435 melanoma
SW-620 colon = system: SW-620 colon
MCF7 breast = system: MCF7 breast
HCT-116 colon = system: HCT-116 colon
HCC-2998 colon = system: HCC-2998 colon
KM12 colon = system: KM12 colon
OVCAR-5 ovarian = system: OVCAR-5 ovarian

SMILES | growth (RPMI-8226 leukemia) | growth (OVCAR-8 ovarian) | growth (OVCAR-4 ovarian) | growth (SK-OV-3 ovarian) | growth (IGROV1 ovarian) | growth (OVCAR-3 ovarian) | growth (HS 578T breast) | growth (NCI/ADR-RES ovarian) | growth (T-47D breast) | growth (BT-549 breast) | growth (MDA-MB-435 melanoma) | growth (SW-620 colon) | growth (MCF7 breast) | growth (HCT-116 colon) | growth (HCC-2998 colon) | growth (KM12 colon) | growth (OVCAR-5 ovarian)
Cc1nn(-c2ccccc2)c(Oc2ccc(Cl)cc2)c1/C=N\N=c1/sc2ccccc2n1C | 77.4% (inactive) | 89.1% (inactive) | 106% (inactive) | 74.2% (inactive) | 84.7% (inactive) | 101% (inactive) | 78.8% (inactive) | 98.1% (inactive) | 66.4% (inactive) | 84.1% (inactive) | 97.2% (inactive) | 77.8% (inactive) | 85% (inactive) | 73.2% (inactive) | 103% (inactive) | 94.6% (inactive) | 
Cc1ccc(Nc2ccc(Nc3ccc(C)cc3)c3c2C(=O)c2cccc(O)c2C3=O)cc1 | 88.7% (inactive) | 97.8% (inactive) | 105% (inactive) | 87.5% (inactive) | -12.9% (active) | 121% (inactive) | 99% (inactive) |  | 104% (inactive) | 113% (inactive) | 104% (inactive) | 99.4% (inactive) | 87.6% (inactive) | 99% (inactive) | 109% (inactive) | 92.7% (inactive) | 
COc1ccc2c(c1)[nH]c(=O)c1c3cccnc3cn21 | 32% (inactive) | 8.08% (active) |  | 11.9% (inactive) | 20.2% (inactive) | 23.8% (inactive) |  | 0.176% (active) | 60.2% (inactive) | 45.6% (inactive) | -6.86% (active) | 20% (inactive) | 20.5% (inactive) | 15.2% (inactive) | 21.5% (inactive) | 14.5% (inactive) | 
Cc1ccc(C(=NN=C(N)N)c2ccc(C)cc2)cc1 | 1.96% (active) | 6.75% (active) | 31.2% (inactive) | -10.8% (active) | 5.38% (active) | -34.8% (active) | 32.4% (inactive) | 6.63% (active) | 20.3% (inactive) | -24.8% (active) | -39% (active) | 28.4% (inactive) | 2.04% (active) | 2.81% (active) |  | 1.93% (active) | 
COC(=O)c1ccc(CSc2nnc(-c3c(C)nc4ccc(C)cn34)o2)cc1 | 88.4% (inactive) | 103% (inactive) |  |  | 109% (inactive) | 119% (inactive) | 105% (inactive) | 89.7% (inactive) | 89.4% (inactive) | 100% (inactive) | 102% (inactive) | 108% (inactive) | 85.9% (inactive) | 99.3% (inactive) | 87% (inactive) | 110% (inactive) | 106% (inactive)
O=c1[nH]nc(-c2ccccc2)c2c(-c3ccccc3)onc12 | 19.5% (inactive) | 54.3% (inactive) | 64.1% (inactive) | 15.4% (inactive) | 13.2% (inactive) | -15.8% (active) |  | 30.4% (inactive) | 20.1% (inactive) | 22.8% (inactive) | 16.7% (inactive) | 22.2% (inactive) | 25.6% (inactive) | 35.7% (inactive) | 35.1% (inactive) | 29.8% (inactive) | 
COc1ccc2oc3c(C)c4c(c(C)c3c2c1)C(=O)N(Cc1ccccc1)C4=O | 100% (inactive) |  | 90.7% (inactive) | 103% (inactive) | 94.6% (inactive) | 89.3% (inactive) | 85.5% (inactive) |  | 95% (inactive) | 96.1% (inactive) | 99.2% (inactive) | 78.3% (inactive) | 95.5% (inactive) | 65.5% (inactive) | 102% (inactive) | 97.4% (inactive) | 99.9% (inactive)
CCN1C(=O)N(CC)C2Nn3c(s/c(=C\c4ccc(Cl)cc4Cl)c3=O)=NC21 (configuration not stated) | 47.2% (inactive) |  | 56.7% (inactive) | 70.2% (inactive) | 40.6% (inactive) | 17.4% (inactive) | 55.4% (inactive) |  | 76.9% (inactive) | 38.6% (inactive) | -40.7% (active) | 30.4% (inactive) | 28.9% (inactive) | 15.2% (inactive) | 73.9% (inactive) | 13.1% (inactive) | 54.5% (inactive)
c1ccc(-c2nc([P+](c3ccccc3)(c3ccccc3)c3ccccc3)c(N3CCOCC3)o2)cc1 | -28.5% (active) | 1.55% (active) | 11.4% (inactive) |  | 16.7% (inactive) | 11% (inactive) | 24.9% (inactive) | 92.8% (inactive) | -3.03% (active) | -5.41% (active) | -1.04% (active) | 14.4% (inactive) | 2.94% (active) | 2.08% (active) | 26.5% (inactive) | -1.22% (active) | 
O=C(CCCCCCN1CC(=O)N2[C@@H](c3ccccc3Cl)c3[nH]c4ccccc4c3C[C@H]2C1=O)NO | 14.8% (inactive) |  | 68.3% (inactive) | 84.8% (inactive) | 66.5% (inactive) | 56.9% (inactive) | 59.2% (inactive) | 89.8% (inactive) |  | 76.8% (inactive) | 59.3% (inactive) | 49.1% (inactive) | 44% (inactive) | 34.2% (inactive) |  | 74.8% (inactive) | 61% (inactive)
CCc1ccccc1-n1c(-c2ccc(Cl)cc2)cc(-c2ccc(Cl)cc2)c(C#N)c1=O | 49.3% (inactive) |  | 85.9% (inactive) | 96.5% (inactive) | 96.1% (inactive) | 87.7% (inactive) | 88.4% (inactive) | 81.7% (inactive) | 78.6% (inactive) | 93.7% (inactive) | 82.8% (inactive) | 88.9% (inactive) | 61.7% (inactive) | 69.8% (inactive) | 101% (inactive) | 82.9% (inactive) | 92.2% (inactive)
Cc1cc(O)c(C2=NN(c3ccc(S(N)(=O)=O)cc3)C(c3ccccc3Cl)C2)cc1Cl (configuration not stated) | 11% (inactive) | -14.5% (active) |  | 44.5% (inactive) | 12.2% (inactive) | -13.1% (active) |  | -11% (active) |  | 104% (inactive) | 8.16% (active) | -27.4% (active) | 0.899% (active) | -90.4% (active) | -39.4% (active) | -37% (active) | 18.1% (inactive)
O=C(/C=C/c1ccc(Cl)nc1)c1ccc(Cl)cc1Cl |  | 95.6% (inactive) | 87.3% (inactive) | 106% (inactive) | 96.9% (inactive) | 78.5% (inactive) | 110% (inactive) | 102% (inactive) | 91.6% (inactive) | 110% (inactive) | 89.9% (inactive) | -33.2% (active) | 17.1% (inactive) | 36.7% (inactive) | 114% (inactive) | 76.5% (inactive) | 91.4% (inactive)
NC(N)=Nc1nc2ccccc2n2c1nc1ccccc12 |  | 25.5% (inactive) | 36% (inactive) | 32.9% (inactive) | 20.3% (inactive) | 43.3% (inactive) | 43.8% (inactive) | 63.1% (inactive) | 40.7% (inactive) | 83% (inactive) | 33.3% (inactive) | 24.9% (inactive) | 8.98% (active) | 18.2% (inactive) |  | 33.6% (inactive) | 54.3% (inactive)
CC(C)Sc1nc(NNC(N)=S)c(C#N)c(-c2ccc(F)cc2)n1 |  | 97.4% (inactive) | 102% (inactive) | 83.9% (inactive) | 97.1% (inactive) | 113% (inactive) | 101% (inactive) | 99% (inactive) | 83.2% (inactive) | 104% (inactive) | 108% (inactive) | 106% (inactive) | 99.1% (inactive) | 94.6% (inactive) | 101% (inactive) | 99% (inactive) | 88.3% (inactive)
O=C(CSc1nnc(-c2ccc(NC(=O)c3cccnc3)cc2)o1)N[C@@H](Cc1ccc(O)cc1)C(=O)O |  | 99.8% (inactive) | 120% (inactive) | 101% (inactive) | 102% (inactive) | 120% (inactive) | 96.9% (inactive) | 104% (inactive) | 86% (inactive) | 113% (inactive) |  | 111% (inactive) | 105% (inactive) | 99.6% (inactive) | 108% (inactive) | 110% (inactive) | 106% (inactive)
COc1ccc(-c2nc(SCCC(C)C)nc(N/N=C\c3ccccc3O)c2C#N)cc1 |  | 75.4% (inactive) | 4.04% (active) | 87.6% (inactive) | 86.7% (inactive) | 78.8% (inactive) | 63.2% (inactive) | 84.2% (inactive) | 83.9% (inactive) | 100% (inactive) |  | 72.1% (inactive) | 79% (inactive) | 71% (inactive) | 104% (inactive) | 91.4% (inactive) | 99.7% (inactive)
O=c1c2cc(F)ccc2sc2c(Nc3cccnc3)nc3ccccc3c12 |  | 89.1% (inactive) | 105% (inactive) | 93.9% (inactive) | 73.7% (inactive) | 108% (inactive) | 74% (inactive) | 90.4% (inactive) | 84.7% (inactive) | 98.7% (inactive) | 99.1% (inactive) | 85.6% (inactive) | 55.1% (inactive) | 61.5% (inactive) | 94.1% (inactive) | 89.2% (inactive) | 57.8% (inactive)
